From PubChem BioAssay (NCI) come the findings set out here.

Each structure is given as a SMILES string. This is part of a sample that, as a whole, favours compounds with a hit. Of some 83,000 tested, about 20% had one in any assay.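 Interpretation: 100, growth as untreated; towards 0, rising growth inhibition; 0, no net growth; 0 to -100, cell death. Compounds scoring below 10 were considered active.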 A number with no mark means an inactive call. Activity calls are given as the source filed them.

Test systems include NCI-H23 lung; NCI-H226 lung; NCI-H322M lung; HOP-62 NSCLC; NCI-H460 lung; HOP-92 NSCLC; NCI-H522 lung; A549/ATCC NSCLC; 786-0 renal; COLO 205 colon; DU-145 prostate; K-562 leukemia; MALME-3M melanoma; MDA-MB-231 breast; SF-268 CNS; SF-295 CNS; SF-539 CNS; UACC-257 melanoma; M14 melanoma.
Common to all, as to assay: NCI-60 one-dose screen, 48 h (100 = growth as untreated, 0 = no growth, -100 = all killed)
What all share (settings): 10 µM unless noted

With `COc1cc(NCC(O)CN(CC(C)C)CC(C)C)c2nc(C)ccc2c1` (configuration not stated), the growth in the test on NCI-H23 lung is 85.6%; in the test with NCI-H226 lung, 88.5%; in the test on NCI-H322M lung, 107%; with HOP-62 NSCLC it was 67.7%; in the test on NCI-H460 lung it was 96.5%; in the test with HOP-92 NSCLC, 98.6%. The growth is 68.2% in the test on NCI-H522 lung; 67.3% in the test on A549/ATCC NSCLC; 90.7% in the test on 786-0 renal; 66.3% in the test with COLO 205 colon; 97.9% in the test with DU-145 prostate; 78.4% with K-562 leukemia. In addition, the growth in the test on MALME-3M melanoma is 119%; with MDA-MB-231 breast it was 55.9%; in the test on SF-268 CNS, 78.9%; in the test on SF-295 CNS it was 100%; with SF-539 CNS, 108%; in the test on UACC-257 melanoma it was 54.1%. The growth in the test with M14 melanoma is 88.6%.
Regarding `CCN(CC)CCOC(COc1cc(C)cc(C)c1)COc1cc(C)cc(C)c1`, the growth with NCI-H23 lung is 37.9%; with NCI-H226 lung it was 54.4%; in the test with NCI-H322M lung, 48.7%; in the test on HOP-62 NSCLC, 54.3%; in the test on NCI-H460 lung, 9.62% (active); in the test with HOP-92 NSCLC, 22.7%. The growth in the test with NCI-H522 lung was 35.4%; with A549/ATCC NSCLC, 47.8%; in the test with 786-0 renal it was 44.9%; with COLO 205 colon, -15.8% (active); in the test on DU-145 prostate, 48.1%; with K-562 leukemia, 2.57% (active). The growth with MALME-3M melanoma is 13.6%; with MDA-MB-231 breast, 23.8%; in the test with SF-268 CNS it was 56.6%; in the test with SF-295 CNS, 48.9%; with SF-539 CNS, 61.9%; with UACC-257 melanoma, 65.1%. Further, the growth with M14 melanoma is 7.46% (active).
On to `CC1(C)CCCN1CCCN1c2ccccc2Sc2ccc(Cl)cc21`, for which the growth was 72.5% in the test on NCI-H23 lung; 82.9% in the test on NCI-H226 lung; 74.1% in the test with NCI-H322M lung; 77% in the test on HOP-62 NSCLC; 60.8% in the test with NCI-H460 lung; 62.9% in the test on HOP-92 NSCLC. For the same compound, the growth was 76.6% in the test on NCI-H522 lung; 83.8% in the test with A549/ATCC NSCLC; 54.2% in the test on 786-0 renal; 43.6% in the test with COLO 205 colon; 78.5% with DU-145 prostate; 14.2% in the test on K-562 leukemia. The growth in the test with MALME-3M melanoma was 67.2%; in the test on MDA-MB-231 breast it was 45.5%; with SF-268 CNS it was 76.3%; in the test on SF-295 CNS, 68.2%; in the test with SF-539 CNS it was 78.2%; in the test on UACC-257 melanoma, 105%. The growth with M14 melanoma is 39.1%.
As to `CC(C)CCSc1nc(NNC(N)=O)c(C#N)c(-c2ccccc2)n1`, the growth with NCI-H23 lung was 91.3%; in the test on NCI-H226 lung, 96.6%; in the test on NCI-H322M lung, 106%; in the test with HOP-62 NSCLC, 105%; with NCI-H460 lung, 112%; in the test on HOP-92 NSCLC, 86.1%. Besides, the growth is 97.4% in the test with NCI-H522 lung; 106% in the test on A549/ATCC NSCLC; 75.2% in the test on 786-0 renal; 121% with COLO 205 colon; 117% in the test on DU-145 prostate; 99.2% with K-562 leukemia. Further, the growth in the test with MALME-3M melanoma is 99.7%; with MDA-MB-231 breast, 99.6%; in the test on SF-268 CNS it was 101%; with SF-295 CNS, 96.9%; in the test on SF-539 CNS, 94.8%; in the test with UACC-257 melanoma it was 102%. Also, in the test on M14 melanoma, the growth was 71.7%.
In the case of `COc1ccc(NC(=O)c2sc3nc(C)c(C(=O)c4ccc(OC)cc4)cc3c2N)cc1`, the growth was 73.9% in the test with NCI-H23 lung; 87.9% with NCI-H226 lung; 40.3% in the test on NCI-H322M lung; 43% with HOP-62 NSCLC; 9.29% (active) with NCI-H460 lung; 67.3% in the test with HOP-92 NSCLC. For the same compound, the growth in the test on NCI-H522 lung was 40.7%; in the test with A549/ATCC NSCLC, 24.6%; in the test on 786-0 renal, 59.9%; in the test on COLO 205 colon it was 42.9%; in the test with DU-145 prostate, 65.4%; with K-562 leukemia, 23.3%. In addition, the growth in the test with MALME-3M melanoma is 37.9%; in the test with MDA-MB-231 breast, 60.2%; with SF-268 CNS, 61.8%; in the test on SF-295 CNS, 44.3%; with SF-539 CNS it was 51%; in the test on UACC-257 melanoma, 55.8%. Besides, the growth in the test on M14 melanoma was 32.8%.
`COc1ccc(NC(=O)c2sc3nc(C)c(C(=O)CCc4cccc(OC)c4)cc3c2N)cc1`: the growth in the test with NCI-H23 lung is 81.1%; in the test on NCI-H226 lung, 89.7%; with NCI-H322M lung, 40.1%; in the test on HOP-62 NSCLC, 70.8%; with NCI-H460 lung, 1.32% (active); in the test with HOP-92 NSCLC, 88.4%. Moreover, the growth is 78.7% in the test with NCI-H522 lung; 30.2% in the test with A549/ATCC NSCLC; 78.5% with 786-0 renal; 44.1% in the test on COLO 205 colon; 71.7% with DU-145 prostate; 20% in the test with K-562 leukemia. The growth is 62.5% in the test with MALME-3M melanoma; 85.8% with MDA-MB-231 breast; 80.2% in the test with SF-268 CNS; 15.7% in the test on SF-295 CNS; 72% in the test with SF-539 CNS; 89% in the test on UACC-257 melanoma. In addition, in the test on M14 melanoma, the growth is 70.1%.
`Cc1c(C2=CCCCC2)c2ccccn2c1C(=O)c1cccc(S(=O)(=O)N2CCOCC2)c1`: the growth in the test with NCI-H23 lung is 75.6%; with NCI-H226 lung, 93.2%; in the test with NCI-H322M lung, 80.7%; in the test on HOP-62 NSCLC it was 70%; with NCI-H460 lung it was 92.7%; in the test with HOP-92 NSCLC, 53.9%. The growth with NCI-H522 lung is 68.1%; with A549/ATCC NSCLC, 69.4%; with 786-0 renal it was 51%; in the test with COLO 205 colon it was 102%; with DU-145 prostate it was 98.3%; with K-562 leukemia, 57.4%. The growth with MALME-3M melanoma was 73.5%; with MDA-MB-231 breast, 92%; in the test on SF-268 CNS, 75%; with SF-295 CNS, 34.6%; with SF-539 CNS, 97.2%; with UACC-257 melanoma it was 86.8%. For the same compound, the growth in the test on M14 melanoma is 61.9%.
Regarding `CCN(CC)CCCCCCNc1cc(OC)cc2cccnc12`, the growth in the test on NCI-H23 lung was 85.5%; with NCI-H226 lung, 97.4%; in the test on NCI-H322M lung, 96%; in the test on HOP-62 NSCLC, 92.1%; in the test on NCI-H460 lung, 32.6%; in the test with HOP-92 NSCLC it was 85.2%. Also, the growth in the test on NCI-H522 lung was 5.26% (active); in the test with A549/ATCC NSCLC, 80.3%; with 786-0 renal, -50.7% (active); with COLO 205 colon it was -68.9% (active); with DU-145 prostate, 40.8%; with K-562 leukemia, -47.8% (active). The growth with MALME-3M melanoma is -77.4% (active); in the test with MDA-MB-231 breast, 32.6%; with SF-268 CNS it was 79.3%; with SF-295 CNS, 86.5%; with SF-539 CNS, 68.5%; in the test on UACC-257 melanoma, 115%. The growth in the test on M14 melanoma was -28.7% (active).
